Screens: PubChem BioAssay, The Scripps Research Institute Molecular Screening Center
Shown are actives, neighbours in structure and some others; about 3.4% of the full set was active somewhere.
GPR151 activ: human GPR151 activation; PathHunter beta-arrestin GPR151 cells, luminescence; activation, % at 11.2 µM; AID 1508602; 650,000 compounds, 1% hits; in the data active means activation above about 4.9%;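 further: 0% = median of compound wells and 100% = cells with positive control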
TEAD-YAP inh: TEAD-YAP interaction inhibition; HEK-TIYL cells, TEAD-Gal4/YAP UAS-luciferase luminescence; inhibition, % at 9.12 µM; 640,000 compounds, 1.4% hits; AID 1259422; in the data active means inhibition above about 32%;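 further: 0% = median of test compound wells and 100% = reference inhibitor wells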
FBW7 activator: human FBW7 E3 ligase activation, primary screen. Q969H0. AlphaScreen FBW7–phospho-cyclin E peptide binding, activator screen. normalized activity (activation), % at 26.1 µM. 650,000 compounds, 0.13% hits. AID 1259310; in the data active means normalized activity above about 1.9%;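 further: purified mutant Fbw7 with reduced substrate affinity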
MITF inh: human MITF inhibition, primary screen; O75030; AlphaScreen MITF homodimerization, bead proximity signal; inhibition, % at 2.6 µM; 650,000 compounds, 0.91% hits; AID 1259374; in the data active means inhibition above about 50%;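 further: 0% = vehicle wells with protein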
Target sequence (O75030 whole entry, looked up): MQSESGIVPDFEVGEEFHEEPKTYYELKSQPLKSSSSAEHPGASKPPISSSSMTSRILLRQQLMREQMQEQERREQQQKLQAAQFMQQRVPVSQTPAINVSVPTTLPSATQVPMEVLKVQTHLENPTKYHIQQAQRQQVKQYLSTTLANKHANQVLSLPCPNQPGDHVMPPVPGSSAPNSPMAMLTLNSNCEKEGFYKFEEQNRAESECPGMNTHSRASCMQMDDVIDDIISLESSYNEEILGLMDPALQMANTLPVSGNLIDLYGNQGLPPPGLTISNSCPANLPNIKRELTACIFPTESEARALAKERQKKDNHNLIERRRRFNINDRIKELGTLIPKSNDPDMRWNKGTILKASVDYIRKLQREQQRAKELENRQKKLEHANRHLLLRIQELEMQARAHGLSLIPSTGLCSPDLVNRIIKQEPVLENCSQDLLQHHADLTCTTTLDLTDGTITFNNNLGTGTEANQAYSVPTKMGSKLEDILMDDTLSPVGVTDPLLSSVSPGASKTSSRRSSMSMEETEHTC
An asterisk follows results filed as active.

SMILES	GPR151 activ	TEAD-YAP inh	FBW7 activator	MITF inh
CCc1ccc(OCC(O)Cn2c(C3CC(=O)N(c4ccccc4F)C3)nc3ccccc32)cc1 (centres undefined)	3	10	0	-15
Cc1ccc(NC(=O)COc2c(C)cccc2C)c(Br)c1	-1	-17	2.5*	21
CC[n+]1ccc(/C=C2\C=Cc3cc(C)ccc3N2C)cc1	0	58*	0	20
Nc1ncnc(N/N=C/c2ccccc2OC(F)F)c1[N+](=O)[O-]	-8	48*	-1	8
CN1CCN(c2ccc(-c3nc(NCCO)c4ncn(-c5ccccc5)c4n3)cc2)CC1	0	73*	0	-11
CCCN(CCC)S(=O)(=O)c1ccc(NS(C)(=O)=O)cc1	0	-1	0	0
COc1cccc(CN(CCN(C)C)C(=O)Nc2ccc(-c3cn[nH]c3)cc2N(C)C)c1	-1	50*	0	25
CC(C)(C)c1ccc(-c2nc3ccccc3c(=O)o2)cc1	-5	53*	0	-10
Cc1ccc(S(=O)(=O)Nc2cc3c4c(oc3cc2C)CCCC4=O)cc1	1	10	0	8
CC1(C2CCN(Cc3ccco3)CC2)NC(=O)N(C2Cc3ccccc3C2)C1=O (centres undefined)	1	2	0	2
NC(=O)c1ccccc1Nc1cc(NC(=O)Cc2ccc3c(c2)OCO3)ncc1Cl	0	70*	0	11
O=C(c1ccc(F)cc1Cl)N1CCC(Oc2nc3c(F)cccc3s2)CC1	0	12	1	24
C[C@@H](O)C(=O)N1CCCN(S(=O)(=O)c2cccc3cnccc23)CC1	-1	-5	0	8
O=C(c1ccco1)N1CCN(c2nccn3c(-c4cccc(F)c4)cnc23)CC1	1	-16	0	3
CC(=O)C1=C(c2ccc3c(c2)CCCC3)N(C(C)=O)n2cnnc2S1	2	38*	0	9
CCOC(=O)c1ccc(N2C(=O)/C(=C\c3ccco3)C(C(=O)OC)=C2C)cc1	-1	8	0	67*
C=CCOc1ccc(/C=C2/C(=O)NC(=S)N2C(C)=O)cc1OCC	-2	-3	0	-4
O=C1CCCN1CCCNc1nc(Nc2nccc3ccccc23)nc2c1ncn2-c1ccsc1	2	59*	0	-1
CCOc1ccc(S(=O)(=O)Nc2cc(OC)ccc2OC)cc1C	-1	52*	0	6
CCOc1ccc(S(=O)(=O)Nc2cc(C)ccc2OC)cc1	1	53*	1	7
Cc1cc2cc3c(N)c(C(=O)Nc4nc(C)c(C)s4)sc3nc2cc1C	2	-16	46*	-3
CC(=O)Nc1ccc(-c2nc3cc(C)ccc3o2)cc1	-1	-47	0	-2
Cc1cccc(Nc2nc3nonc3nc2Nc2ccc(F)cc2)c1C	1	35*	0	10
CN(C)CCN(Cc1ccccc1)Cc1ccc(O)cc1	-1	-1	0	33
COC(=O)C1=CN(Cc2ccc(F)cc2)C=C(C(=O)OC)C1c1ccc(OCc2ccccc2)c(OC)c1	0	0	1	1
SMILES	GPR151 activ	TEAD-YAP inh	FBW7 activator	MITF inh
COc1cc(NC(=O)c2cccc(-n3cc(NS(=O)(=O)Cc4ccccc4)cn3)c2)cc(OC)c1OC	-1	39*	0	9
COCc1nc2ccccc2n1Cc1cccc(Cl)c1	1	-16	0	12
CC(C)(C)C1CCc2c(sc3nc(CCC(=O)N4CCN(c5ccccn5)CC4)[nH]c(=O)c23)C1 (centres undefined)	2	78*	0	-3
O=C(NCc1ccccc1)c1ccnc(Nc2ccc(N3CCOCC3)cc2)c1	0	1	0	21
Oc1ccc(CCNc2nc(Nc3ccc(N4CCOCC4)cc3)nc3c2ncn3-c2ccsc2)cc1	-2	42*	0	19
CCN(CC)CCn1c(=O)c2c(ncn2CC(O)CO)n(C)c1=O (centres undefined)	0	-5	1	11
Cc1ccc(NC(=O)c2cc(CC(C)C)on2)cc1C	0	-57	0	-6
COc1ccc(O)c(CN2CCN(Cc3ccccc3OC)CC2)c1	-1	-4	0	69*
Oc1ccc(/C=C/c2ccc3ccccc3n2)cc1	-10	85*	1	-6
O=C(Cn1c(-c2ccncc2)nc2ccccc21)Nc1nc2ccccc2s1	0	7	0	8
COc1ccccc1C(Nc1cc(C)ccn1)c1ccc2cccnc2c1O (centres undefined)	0	84*	0	24
N#C/C(=C\c1cn(CC(=O)NCC2CCCO2)c2ccccc12)C(=O)NC1CCCCC1 (centres undefined)	0	-2	0	12
O=C(c1cc2ccccc2o1)c1cnc2ccccn12	-11	40*	0	6
Cn1c(=N)n(CC(=O)c2ccccc2)c2ccccc21	-1	45*	0	5
CCOc1ccccc1N1CCN(Cc2cc(OC)c(OC)c(OC)c2)CC1	-1	41*	1	35
COc1ccccc1N1CCN(C(=S)NCCN2CCOCC2)CC1	-1	66*	0	8
COc1ccc(-c2nc3ccccc3s2)cc1OC(C)=O	-3	58*	1	20
Cc1cc(C(=O)N2CCCC(C(=O)Nc3cccc(-c4ccc(F)cc4)c3)C2)n(C)n1 (centres undefined)	2	45*	0	17
COc1ccc(-c2[nH]nc3nc(-c4ccc(O)c(OC)c4)cc(C(=O)O)c23)cc1	-1	-1	0	1
COC(=O)c1ccc(C)c(NS(=O)(=O)c2ccc3c(c2)OCCO3)c1	1	57*	0	3
CC(C)N(CCNc1nc(Nc2ccc(N3CCOCC3)cc2)nc2c1ncn2-c1ccccc1)C(C)C	-1	13	0	10
C=CCOc1c(Br)cc(CNCCN(C)C)cc1OC	2	8	0	6
O=C(/C=C\Nc1ccc2c(c1)OCO2)c1ccccc1	0	74*	0	2
